Assay results published in PubChem BioAssay (NCI).
“And” between values parts separate entries of the source, which are not always exact repeats. Equal entries are not always repeated. This is part of a sample that, as a whole, favours compounds with a hit. Of some 83,000 tested, about 20% had one in any assay.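 Method: cells in 96-well plates; compound added at one concentration; 48 h incubation; percent growth measured; values under 10 scored active.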 The source made the active and inactive calls.

How the values were obtained:
Experiment in all cases: NCI-60 one-dose screen, 48 h (100 = growth as untreated, 0 = no growth, -100 = all killed)
Settings in all cases: 10 µM unless noted
MOLT-4 leukemia = tested on: MOLT-4 leukemia
RPMI-8226 leukemia = tested on: RPMI-8226 leukemia
OVCAR-8 ovarian = tested on: OVCAR-8 ovarian
OVCAR-4 ovarian = tested on: OVCAR-4 ovarian
SK-OV-3 ovarian = tested on: SK-OV-3 ovarian
IGROV1 ovarian = tested on: IGROV1 ovarian
OVCAR-3 ovarian = tested on: OVCAR-3 ovarian
HS 578T breast = tested on: HS 578T breast
NCI/ADR-RES ovarian = tested on: NCI/ADR-RES ovarian
T-47D breast = tested on: T-47D breast
BT-549 breast = tested on: BT-549 breast
MDA-MB-435 melanoma = tested on: MDA-MB-435 melanoma
SW-620 colon = tested on: SW-620 colon
MCF7 breast = tested on: MCF7 breast
HCT-116 colon = tested on: HCT-116 colon
HCC-2998 colon = tested on: HCC-2998 colon
KM12 colon = tested on: KM12 colon
OVCAR-5 ovarian = tested on: OVCAR-5 ovarian
SR leukemia = tested on: SR leukemia

Measured: growth

c1ccc(CCN2CCCCC2)nc1
inactive: MOLT-4 leukemia 92.9% | RPMI-8226 leukemia 94.3% | OVCAR-8 ovarian 108% | OVCAR-4 ovarian 99.3% | SK-OV-3 ovarian 99.2% | IGROV1 ovarian 107% | OVCAR-3 ovarian 111% | HS 578T breast 109% | NCI/ADR-RES ovarian 109% | T-47D breast 91.1% | BT-549 breast 99.8% | MDA-MB-435 melanoma 100% | SW-620 colon 112% | MCF7 breast 96.5% | HCT-116 colon 99.9% | HCC-2998 colon 119% | KM12 colon 110%

NNC(=S)N/N=C(\C(=O)Nc1cccc(O)c1)C1C(=O)NC(=S)NC1=O
inactive: MCF7 breast 95.1% [100 µM] and 87.3% [100 µM]

COc1cc(C=C2C(=O)NC(=O)NC2=O)ccc1O
inactive: OVCAR-8 ovarian 93.7% | OVCAR-5 ovarian 92% | SK-OV-3 ovarian 107% | IGROV1 ovarian 105% | OVCAR-3 ovarian 110% | HS 578T breast 123% | NCI/ADR-RES ovarian 97.5% | T-47D breast 101% | BT-549 breast 111% | MDA-MB-435 melanoma 101% | SW-620 colon 108% | MCF7 breast 106% | HCT-116 colon 102% | KM12 colon 104%

CC[CH2][Sn]([Cl])([Cl])[CH2]CC.Oc1ccccc1C=NCCN=Cc1ccccc1O
active: T-47D breast -86.4% and -71%
inactive: MOLT-4 leukemia 40.2% and 12.6% | SR leukemia 24.8% and 21.8% | OVCAR-8 ovarian 87.8% and 72.5% | OVCAR-4 ovarian 69.6% | SK-OV-3 ovarian 109% and 92.2% | IGROV1 ovarian 74.1% and 61.9% | OVCAR-3 ovarian 86.8% and 44.3% | HS 578T breast 77.7% and 48.6% | NCI/ADR-RES ovarian 90.7% and 91.1% | BT-549 breast 72.7% and 37.4% | MDA-MB-435 melanoma 71.8% and 50.1% | MCF7 breast 21.9% and 17.1% | HCT-116 colon 66.2% and 60.3% | HCC-2998 colon 66.5% and 52.5% | KM12 colon 88.4% and 79.7%

O=S1(=O)OCCO1
inactive: MOLT-4 leukemia 114% | RPMI-8226 leukemia 104% | OVCAR-8 ovarian 102% | SK-OV-3 ovarian 117% | IGROV1 ovarian 106% | OVCAR-3 ovarian 106% | HS 578T breast 95.1% | NCI/ADR-RES ovarian 99.7% | BT-549 breast 117% | MDA-MB-435 melanoma 98.2% | SW-620 colon 101% | MCF7 breast 98.8% | HCT-116 colon 102% | HCC-2998 colon 110% | KM12 colon 99.2%

NC1CN2CCC1CC2 (stereo not drawn)
inactive: MOLT-4 leukemia 97.8% | RPMI-8226 leukemia 96.4% | OVCAR-8 ovarian 97.8% | OVCAR-4 ovarian 106% | SK-OV-3 ovarian 97.4% | IGROV1 ovarian 102% | OVCAR-3 ovarian 105% | HS 578T breast 101% | NCI/ADR-RES ovarian 101% | T-47D breast 91% | BT-549 breast 95% | MDA-MB-435 melanoma 104% | SW-620 colon 99.7% | MCF7 breast 90.5% | HCT-116 colon 109% | HCC-2998 colon 114% | KM12 colon 115%

[N-]=[N+]=CC(=O)CCC(=O)C=[N+]=[N-]
inactive: MOLT-4 leukemia 87% | OVCAR-8 ovarian 98.9% | OVCAR-5 ovarian 107% | OVCAR-4 ovarian 108% | SK-OV-3 ovarian 109% | IGROV1 ovarian 49.2% | OVCAR-3 ovarian 103% | HS 578T breast 95.3% | NCI/ADR-RES ovarian 103% | T-47D breast 106% | MDA-MB-435 melanoma 113% | SW-620 colon 94.1% | MCF7 breast 99.9% | HCC-2998 colon 109% | KM12 colon 121%

NC(=O)c1c(Br)c(Br)c(Br)c(Br)c1C(=O)O (tested in a mixture with another compound)
inactive: SR leukemia 52.6% and 86.2% | RPMI-8226 leukemia 101% and 97.9% | OVCAR-8 ovarian 97.5% and 96.6% | SK-OV-3 ovarian 113% and 102% | IGROV1 ovarian 124% and 110% | HS 578T breast 114% and 115% | NCI/ADR-RES ovarian 103% and 100% | BT-549 breast 104% and 96.8% | MDA-MB-435 melanoma 92.5% and 102% | SW-620 colon 97.5% and 105% | MCF7 breast 79.5% and 88.8% | HCT-116 colon 97.8% and 105% | HCC-2998 colon 104% and 103% | KM12 colon 103% and 102%

C=C1C(=O)OC2/C=C(\C)CC/C=C(/C)CC(OC(=O)/C(=C/CO)CO)C12 (stereo not drawn)
active: MCF7 breast -85% [100 µM] and -68.3% [100 µM]

Oc1cc(Cl)ccc1Oc1ccc(Cl)cc1Cl
inactive: OVCAR-8 ovarian 10.7% | OVCAR-4 ovarian 29.9% | SK-OV-3 ovarian 89.2% | IGROV1 ovarian 52.4% | T-47D breast 17.9% | MDA-MB-435 melanoma 15.1% | SW-620 colon 21% | MCF7 breast 19.3% | HCC-2998 colon 105% | KM12 colon 21.9%
active: MOLT-4 leukemia 5.71% | SR leukemia 3.21% | OVCAR-3 ovarian 6.75% | HS 578T breast -18.1% | NCI/ADR-RES ovarian 7.74% | BT-549 breast 8.8% | HCT-116 colon 6.58%

COc1ccc(N)cc1OC
inactive: MOLT-4 leukemia 112% | RPMI-8226 leukemia 104% | OVCAR-8 ovarian 115% | OVCAR-5 ovarian 104% | OVCAR-4 ovarian 96.8% | SK-OV-3 ovarian 113% | IGROV1 ovarian 107% | OVCAR-3 ovarian 108% | HS 578T breast 116% | NCI/ADR-RES ovarian 107% | T-47D breast 100% | BT-549 breast 99.8% | MDA-MB-435 melanoma 103% | SW-620 colon 109% | MCF7 breast 102% | KM12 colon 100%
